The values below come from PubChem BioAssay (NCI).

About 83,000 compounds went through this panel and 20% of them were active in at least one assay; those are over-represented in the sample as a whole.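 Treatment: one concentration, 48 hours, 96-well format. Scoring: percent growth, with anything below 10 considered active.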 A number with no mark means an inactive call. The source made the active and inactive calls.

The first experiment concerns SW-620 colon. Put plainly: NCI-60 one-dose screen, 48 h (100 = growth as untreated, 0 = no growth, -100 = all killed). The conditions noted are these: 10 µM unless noted.
As to `CSc1nc(N)n2nccc2n1`, the growth is 97.9%.
`Cc1nnc(-c2cc3c(ccc4ccccc43)oc2=O)c2cn(-c3ccc(Cl)cc3)nc12`: the growth was 99.3%.
The same measure, in the same setting: under `COc1ccc(CNCCCN2C(=O)c3ccc4c5c(ccc(c35)C2=O)C(=O)N(CCCNCc2ccc(OC)c(OC)c2OC)C4=O)c(OC)c1OC` stands -94.6% (active); under `CCCCCCCCCCCCOC(=N)N(C)C`, 98.8%.
Consider `COCC(=O)NNc1[nH]c(-c2ccc(OC)cc2)cc1C#N`, for which the growth was 114%.
On the same count and under the same terms, under `c1cc(C2CCCCC2)ccc1OCCCCCCN1CCNCC1` stands -37.7% (active); under `O=C(CCCC(=O)Nc1ccc(Cn2nnc3cc(Cl)c(Cl)cc32)cc1)Nc1ccc(CN2N=NC3C=C(Cl)C(Cl)=CC32)cc1` (stereo not drawn), 85.8%; under `COc1cc(N)c2nccc(C)c2c1OC`, 94.1%.
Turning to `COc1ccc(Cn2cc3c(c2)-c2oncc2CC3)cc1OC`, the growth was 21.9%.
Take `Brc1c(-c2ccncc2)nc2n1CCS2`: the growth is 105%.
On to `CCc1c(C)c2ccc(OCC(=O)N=Nc3c(O)[nH]c4ccccc34)c(C)c2oc1=O`, for which the growth is -29.2% (active).
Still for that read-out and setting: the result for `Nc1ccc(N=Nc2ccccc2)c2cc(S(=O)(=O)O)ccc12` reads 106%; that for `CC(C)CSc1nc(-c2ccc(F)cc2)c(C#N)c(N2CCCCC2)n1`, 97.8%.
Take `Cc1ccc2c(O)c(O)cc(NC(C)CCCN)c2n1` (stereo not drawn): the growth is 73.2%.
Still for that read-out and setting: the result for `CCn1cnc(C[C@H](NC(=O)[C@@H](NC(=O)Nc2cc(C(F)(F)F)cc(C(F)(F)F)c2)C(C)(C)C)C(=O)OC)c1` reads -60% [100 µM] (active); that for `CC(C)OCC1CO1` (stereo not drawn), 96.4%; that for `COc1ccc(-c2nnc(SCC(=O)Nc3ccc(C(=O)/C=C/c4cc(OC)c(OC)c(OC)c4)cc3)n2-c2ccccc2)cc1OC`, 12.2% [100 µM].
Turning to `[N-]=[N+]=Nc1ncc(-c2ccc(C(F)(F)F)cc2)c(NC2CCCCCC2)n1`, the growth was 27.2% [100 µM].
Turning to `CC(C)(C)c1cc(C[P+](c2ccc(Cl)cc2)(c2ccc(Cl)cc2)c2ccc(Cl)cc2)cc(C(C)(C)C)c1O`, the growth was 79.6%.
On the same count and under the same terms, the result for `O=C(OCC1CC2(Cl)C(Cl)=C(Cl)C1(Cl)C2(Cl)Cl)C1C(C(=O)OCC2CC3(Cl)C(Cl)=C(Cl)C2(Cl)C3(Cl)Cl)C2(Cl)C(Cl)=C(Cl)C1(Cl)C2(Cl)Cl` (stereo not drawn) reads 107%; that for `O=S(=O)(Cc1cccc2c(CS(=O)(=O)c3ccc(Cl)cc3)cccc12)c1ccc(Cl)cc1`, 88.5%; that for `O=C(/C=C1\C(=O)N(Cc2ccccc2)c2ccccc21)c1ccc(OCCN2CCCCC2)cc1`, -45.7% (active).
In the case of `CC(C)(C)C(=O)CCCCCCCC/C=C/CCCC(O)c1ccco1` (stereo not drawn), the growth was 113%.
On the same count and under the same terms, the result for `CC(=O)CCS(=O)c1ccccc1` (stereo not drawn) reads 98%.
Consider `O=P(OCCCl)(OCCCl)C(O)c1ccccc1Cl` (stereo not drawn), for which the growth was 111%.
Same read-out and setting: under `CC1(C)C(O)NC(Cl)=C(C#N)C1(C#N)C#N` (stereo not drawn) stands 102%; under `COc1ccc(C(O)(c2ccccc2)C(C(=O)O)c2ccccc2)cc1` (stereo not drawn), 107%.
On the same count and under the same terms, under `O=C(O)CC1Cc2ccccc2C1C(=O)O` (stereo not drawn) stands 98.4%; under `O=c1[nH]c(=S)[nH]c(O)c1/C=C1\C=Nc2ccccc21`, 36.2%.
On the same count and under the same terms, the result for `O=C1NCCN1/N=C/c1c(Cl)nc2n1CCS2` reads 103%; that for `CCCC(=O)Nc1ccccc1C(=O)O`, 105%.
In the case of `CC(C)OC(=O)Nn1cnc2ccccc21`, the growth was 111%.
Same read-out and setting: the result for `O=C(NC1CCN(Cc2ccccc2)CC1)c1cc(-c2cccnc2)nc2ccc(Cl)cc12` reads 27%; that for `O=S(=O)(O)c1ccc2c(c1)Sc1cc(S(=O)(=O)O)ccc1O2`, 104%; that for `CCCCCc1ccnc(CC(=O)c2ccc(OC)cc2)c1`, 88.4%.
On to `COc1ccc(-c2nc(SCC(C)C)nc(Nc3ccc([N+](=O)[O-])cc3)c2C#N)cc1`, for which the growth is 84.8%.
Still for that read-out and setting: the result for `COc1cc2ncnc(Nc3ccc4c(cnn4C(=O)Nc4ccccc4)c3)c2cc1OC` reads 103%.
On the same count and under the same terms, under `CCCCCSc1ccc2nc(NC(=O)OCC)sc2c1` stands 19.6%; under `COc1ccc(C2=C/C(=C\c3ccc(Cl)cc3)C(=O)NN2C(=S)NN)cc1`, 99.4%.

In another experiment the test system is MCF7 breast. The experiment is described as above. Conditions: 10 µM unless noted.
For `CSc1nc(N)n2nccc2n1`, the growth was 96%.
With `Cc1nnc(-c2cc3c(ccc4ccccc43)oc2=O)c2cn(-c3ccc(Cl)cc3)nc12`, the growth was 80.1%.
Regarding `COc1ccc(CNCCCN2C(=O)c3ccc4c5c(ccc(c35)C2=O)C(=O)N(CCCNCc2ccc(OC)c(OC)c2OC)C4=O)c(OC)c1OC`, the growth was -85% (active).
As for `CCCCCCCCCCCCOC(=N)N(C)C`, the growth was 94.1%.
As for `COCC(=O)NNc1[nH]c(-c2ccc(OC)cc2)cc1C#N`, the growth is 108%.
Same read-out and setting: the result for `c1cc(C2CCCCC2)ccc1OCCCCCCN1CCNCC1` reads -31.3% (active); that for `O=C(CCCC(=O)Nc1ccc(Cn2nnc3cc(Cl)c(Cl)cc32)cc1)Nc1ccc(CN2N=NC3C=C(Cl)C(Cl)=CC32)cc1` (stereo not drawn), 66.6%; that for `COc1cc(N)c2nccc(C)c2c1OC`, 113%.
For `COc1ccc(Cn2cc3c(c2)-c2oncc2CC3)cc1OC`, the growth is 7.49% (active).
Still for that read-out and setting: under `Brc1c(-c2ccncc2)nc2n1CCS2` stands 110%; under `CCc1c(C)c2ccc(OCC(=O)N=Nc3c(O)[nH]c4ccccc34)c(C)c2oc1=O`, -4.72% (active); under `Nc1ccc(N=Nc2ccccc2)c2cc(S(=O)(=O)O)ccc12`, 86.5%.
On to `CC(C)CSc1nc(-c2ccc(F)cc2)c(C#N)c(N2CCCCC2)n1`, for which the growth is 83%.
Still for that read-out and setting: the result for `Cc1ccc2c(O)c(O)cc(NC(C)CCCN)c2n1` (stereo not drawn) reads 13.3%; that for `CCn1cnc(C[C@H](NC(=O)[C@@H](NC(=O)Nc2cc(C(F)(F)F)cc(C(F)(F)F)c2)C(C)(C)C)C(=O)OC)c1`, -62% [100 µM] (active).
With `CC(C)OCC1CO1` (stereo not drawn), the growth was 99.6%.
As for `COc1ccc(-c2nnc(SCC(=O)Nc3ccc(C(=O)/C=C/c4cc(OC)c(OC)c(OC)c4)cc3)n2-c2ccccc2)cc1OC`, the growth is 1.19% [100 µM] (active).
As for `[N-]=[N+]=Nc1ncc(-c2ccc(C(F)(F)F)cc2)c(NC2CCCCCC2)n1`, the growth was 16.3% [100 µM].
As to `CC(C)(C)c1cc(C[P+](c2ccc(Cl)cc2)(c2ccc(Cl)cc2)c2ccc(Cl)cc2)cc(C(C)(C)C)c1O`, the growth was 65.1%.
Still for that read-out and setting: under `O=C(OCC1CC2(Cl)C(Cl)=C(Cl)C1(Cl)C2(Cl)Cl)C1C(C(=O)OCC2CC3(Cl)C(Cl)=C(Cl)C2(Cl)C3(Cl)Cl)C2(Cl)C(Cl)=C(Cl)C1(Cl)C2(Cl)Cl` (stereo not drawn) stands 96.9%.
The same measure, in the same setting: the result for `O=S(=O)(Cc1cccc2c(CS(=O)(=O)c3ccc(Cl)cc3)cccc12)c1ccc(Cl)cc1` reads 85.4%; that for `O=C(/C=C1\C(=O)N(Cc2ccccc2)c2ccccc21)c1ccc(OCCN2CCCCC2)cc1`, 3.98% (active); that for `CC(C)(C)C(=O)CCCCCCCC/C=C/CCCC(O)c1ccco1` (stereo not drawn), 105%.
For the molecule `CC(=O)CCS(=O)c1ccccc1` (stereo not drawn), the growth is 91.6%.
Consider `O=P(OCCCl)(OCCCl)C(O)c1ccccc1Cl` (stereo not drawn), for which the growth was 99%.
Still for that read-out and setting: under `CC1(C)C(O)NC(Cl)=C(C#N)C1(C#N)C#N` (stereo not drawn) stands 107%; under `COc1ccc(C(O)(c2ccccc2)C(C(=O)O)c2ccccc2)cc1` (stereo not drawn), 114%; under `O=C(O)CC1Cc2ccccc2C1C(=O)O` (stereo not drawn), 105%.
For the molecule `O=c1[nH]c(=S)[nH]c(O)c1/C=C1\C=Nc2ccccc21`, the growth was 62.2%.
On the same count and under the same terms, under `O=C1NCCN1/N=C/c1c(Cl)nc2n1CCS2` stands 106%; under `CCCC(=O)Nc1ccccc1C(=O)O`, 90.7%.
As for `CC(C)OC(=O)Nn1cnc2ccccc21`, the growth is 120%.
Same read-out and setting: the result for `O=C(NC1CCN(Cc2ccccc2)CC1)c1cc(-c2cccnc2)nc2ccc(Cl)cc12` reads 70.9%; that for `O=S(=O)(O)c1ccc2c(c1)Sc1cc(S(=O)(=O)O)ccc1O2`, 106%.
`CCCCCc1ccnc(CC(=O)c2ccc(OC)cc2)c1`: the growth is 87.4%.
For the molecule `COc1ccc(-c2nc(SCC(C)C)nc(Nc3ccc([N+](=O)[O-])cc3)c2C#N)cc1`, the growth was 90.2%.
The same measure, in the same setting: the result for `COc1cc2ncnc(Nc3ccc4c(cnn4C(=O)Nc4ccccc4)c3)c2cc1OC` reads 60.4%; that for `CCCCCSc1ccc2nc(NC(=O)OCC)sc2c1`, 13.9%; that for `COc1ccc(C2=C/C(=C\c3ccc(Cl)cc3)C(=O)NN2C(=S)NN)cc1`, 75.3%.
